Test results reported in the supplement of paper PMC6992640.

These molecules were tested on HCI01 (cells of a triple-negative basal-like breast cancer xenograft) (assay: cell viability of combination (% of vehicle); higher = less cytotoxic). Details: 1 µM; 72 h; partner dose: 10 nM.
Procedure: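 PDX cells were treated for 72 h with each drug at 1 µM plus carfilzomib (10 nM; 100 nM for WHIM2). Luciferase viability is expressed as percent of vehicle.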

Point of comparison: `Cc1cn(-c2cc(NC(=O)c3ccc(C)c(Nc4nccc(-c5cccnc5)n4)c3)cc(C(F)(F)F)c2)cn1` [Nilotinib(AMN-107)] + CC(C)C[C@H](NC(=O)[C@H](CCc1ccccc1)NC(=O)CN1CCOCC1)C(=O)N[C@@H](Cc1ccccc1)C(=O)N[C@@H](CC(C)C)C(=O)[C@@]1(C)CO1 [Carfilzomib], “cell viability of combination” value 69.1. Against it:
- O=C(O)CO.[NH2-].[NH2-].[Pt+2] [Nedaplatin] + CC(C)C[C@H](NC(=O)[C@H](CCc1ccccc1)NC(=O)CN1CCOCC1)C(=O)N[C@@H](Cc1ccccc1)C(=O)N[C@@H](CC(C)C)C(=O)[C@@]1(C)CO1 [Carfilzomib] — higher, 71.6
- CCN1CCN(Cc2ccc(Nc3ncc(F)c(-c4cc(F)c5nc(C)n(C(C)C)c5c4)n3)nc2)CC1.CS(=O)(=O)O + CC(C)C[C@H](NC(=O)[C@H](CCc1ccccc1)NC(=O)CN1CCOCC1)C(=O)N[C@@H](Cc1ccccc1)C(=O)N[C@@H](CC(C)C)C(=O)[C@@]1(C)CO1 [Carfilzomib] — lower, 62.7
- CC(C)C(=O)OCC(=O)[C@@]12O[C@H](C3CCCCC3)O[C@@H]1C[C@H]1[C@@H]3CCC4=CC(=O)C=C[C@]4(C)[C@H]3[C@@H](O)C[C@@]12C [Ciclesonide] + CC(C)C[C@H](NC(=O)[C@H](CCc1ccccc1)NC(=O)CN1CCOCC1)C(=O)N[C@@H](Cc1ccccc1)C(=O)N[C@@H](CC(C)C)C(=O)[C@@]1(C)CO1 [Carfilzomib] — higher, 108
- Oc1c(Cl)cc(Cl)c2cccnc12 [Chloroxine] + CC(C)C[C@H](NC(=O)[C@H](CCc1ccccc1)NC(=O)CN1CCOCC1)C(=O)N[C@@H](Cc1ccccc1)C(=O)N[C@@H](CC(C)C)C(=O)[C@@]1(C)CO1 [Carfilzomib] — higher, 79.4
- COc1cccc2c1C(=O)c1c(O)c3c(c(O)c1C2=O)C[C@@](O)(C(C)=O)C[C@@H]3O[C@H]1C[C@H](N)[C@H](O)[C@H](C)O1.Cl [Daunorubicin HCl] + CC(C)C[C@H](NC(=O)[C@H](CCc1ccccc1)NC(=O)CN1CCOCC1)C(=O)N[C@@H](Cc1ccccc1)C(=O)N[C@@H](CC(C)C)C(=O)[C@@]1(C)CO1 [Carfilzomib] — higher, 79.9
- CCOc1cc2ncc(C#N)c(Nc3ccc(F)c(Cl)c3)c2cc1NC(=O)C=CCN(C)C [Pelitinib (EKB-569)] + CC(C)C[C@H](NC(=O)[C@H](CCc1ccccc1)NC(=O)CN1CCOCC1)C(=O)N[C@@H](Cc1ccccc1)C(=O)N[C@@H](CC(C)C)C(=O)[C@@]1(C)CO1 [Carfilzomib] — higher, 140
- COCCn1c2c([n+](Cc3cnccn3)c1C)C(=O)c1ccccc1C2=O.[Br-] + CC(C)C[C@H](NC(=O)[C@H](CCc1ccccc1)NC(=O)CN1CCOCC1)C(=O)N[C@@H](Cc1ccccc1)C(=O)N[C@@H](CC(C)C)C(=O)[C@@]1(C)CO1 [Carfilzomib] — lower, 25.5
- CC(C)CC(NC(=O)C(CCc1ccccc1)NC(=O)CN1CCOCC1)C(=O)NC(Cc1ccccc1)C(=O)NC(CC(C)C)C(=O)C1(C)CO1 (stereo not given) [Carfilzomib (PR-171)] + CC(C)C[C@H](NC(=O)[C@H](CCc1ccccc1)NC(=O)CN1CCOCC1)C(=O)N[C@@H](Cc1ccccc1)C(=O)N[C@@H](CC(C)C)C(=O)[C@@]1(C)CO1 [Carfilzomib] — lower, 31
- COc1cccc2c1C(=O)c1c(O)c3c(c(O)c1C2=O)CC(O)(C(=O)CO)CC3OC1CC(N)C(O)C(C)O1.Cl (stereo not given) [Doxorubicin (Adriamycin) HCl] + CC(C)C[C@H](NC(=O)[C@H](CCc1ccccc1)NC(=O)CN1CCOCC1)C(=O)N[C@@H](Cc1ccccc1)C(=O)N[C@@H](CC(C)C)C(=O)[C@@]1(C)CO1 [Carfilzomib] — lower, 60.9
- CC(C)N=c1cc2n(-c3ccc(Cl)cc3)c3ccccc3nc-2cc1Nc1ccc(Cl)cc1 [Clofazimine] + CC(C)C[C@H](NC(=O)[C@H](CCc1ccccc1)NC(=O)CN1CCOCC1)C(=O)N[C@@H](Cc1ccccc1)C(=O)N[C@@H](CC(C)C)C(=O)[C@@]1(C)CO1 [Carfilzomib] — higher, 71.9
- Cl.Nc1ccn(C2OC(CO)C(O)C2O)c(=O)n1 (stereo not given) [Cytarabine hydrochloride] + CC(C)C[C@H](NC(=O)[C@H](CCc1ccccc1)NC(=O)CN1CCOCC1)C(=O)N[C@@H](Cc1ccccc1)C(=O)N[C@@H](CC(C)C)C(=O)[C@@]1(C)CO1 [Carfilzomib] — lower, 65.5
- CCC(NC(=O)C(C)NC)C(=O)N1CC(O)CC1Cc1c(-c2[nH]c3cc(F)ccc3c2CC2CC(O)CN2C(=O)C(CC)NC(=O)C(C)NC)[nH]c2cc(F)ccc12 (stereo not given) + CC(C)C[C@H](NC(=O)[C@H](CCc1ccccc1)NC(=O)CN1CCOCC1)C(=O)N[C@@H](Cc1ccccc1)C(=O)N[C@@H](CC(C)C)C(=O)[C@@]1(C)CO1 [Carfilzomib] — lower, 61.9
- O=C(NN=Cc1ccc([N+](=O)[O-])o1)c1ccc(O)cc1 [Nifuroxazide] + CC(C)C[C@H](NC(=O)[C@H](CCc1ccccc1)NC(=O)CN1CCOCC1)C(=O)N[C@@H](Cc1ccccc1)C(=O)N[C@@H](CC(C)C)C(=O)[C@@]1(C)CO1 [Carfilzomib] — higher, 72.2
- CCOC(=O)c1c(CSc2ccccc2)n(C)c2cc(Br)c(O)c(CN(C)C)c12.Cl [Arbidol HCl] + CC(C)C[C@H](NC(=O)[C@H](CCc1ccccc1)NC(=O)CN1CCOCC1)C(=O)N[C@@H](Cc1ccccc1)C(=O)N[C@@H](CC(C)C)C(=O)[C@@]1(C)CO1 [Carfilzomib] — higher, 76.6
- CC1=CC(=O)c2ccccc2C1=O [Menadione] + CC(C)C[C@H](NC(=O)[C@H](CCc1ccccc1)NC(=O)CN1CCOCC1)C(=O)N[C@@H](Cc1ccccc1)C(=O)N[C@@H](CC(C)C)C(=O)[C@@]1(C)CO1 [Carfilzomib] — higher, 78.2
- COc1cccc2c1C(=O)c1c(O)c3c(c(O)c1C2=O)CC(O)(C(=O)CO)CC3OC1CC(N)C(O)C(C)O1 (stereo not given) [Doxorubicin] + CC(C)C[C@H](NC(=O)[C@H](CCc1ccccc1)NC(=O)CN1CCOCC1)C(=O)N[C@@H](Cc1ccccc1)C(=O)N[C@@H](CC(C)C)C(=O)[C@@]1(C)CO1 [Carfilzomib] — lower, 55.4
- CCC(=C(c1ccccc1)c1ccc(OCCN(C)C)cc1)c1ccccc1.O=C(O)CC(O)(CC(=O)O)C(=O)O [Tamoxifen Citrate] + CC(C)C[C@H](NC(=O)[C@H](CCc1ccccc1)NC(=O)CN1CCOCC1)C(=O)N[C@@H](Cc1ccccc1)C(=O)N[C@@H](CC(C)C)C(=O)[C@@]1(C)CO1 [Carfilzomib] — higher, 90.4
- C#Cc1cccc(Nc2ncnc3cc(OCCOC)c(OCCOC)cc23)c1.Cl [Erlotinib Hydrochloride] + CC(C)C[C@H](NC(=O)[C@H](CCc1ccccc1)NC(=O)CN1CCOCC1)C(=O)N[C@@H](Cc1ccccc1)C(=O)N[C@@H](CC(C)C)C(=O)[C@@]1(C)CO1 [Carfilzomib] — lower, 62.6
- Cc1nc(NC(=O)N2CCCC2C(N)=O)sc1-c1ccnc(C(C)(C)C(F)(F)F)c1 (stereo not given) + CC(C)C[C@H](NC(=O)[C@H](CCc1ccccc1)NC(=O)CN1CCOCC1)C(=O)N[C@@H](Cc1ccccc1)C(=O)N[C@@H](CC(C)C)C(=O)[C@@]1(C)CO1 [Carfilzomib] — lower, 62.6
- COC(=O)NC(C(=O)N1CCCC1c1ncc(-c2ccc(-c3ccc(-c4cnc(C5CCCN5C(=O)C(NC(=O)OC)C(C)C)[nH]4)cc3)cc2)[nH]1)C(C)C (stereo not given) + CC(C)C[C@H](NC(=O)[C@H](CCc1ccccc1)NC(=O)CN1CCOCC1)C(=O)N[C@@H](Cc1ccccc1)C(=O)N[C@@H](CC(C)C)C(=O)[C@@]1(C)CO1 [Carfilzomib] — higher, 70.8
- CSc1ccc2c(c1)N(CCC1CCCCN1C)c1ccccc1S2.Cl (stereo not given) [Thioridazine HCl] + CC(C)C[C@H](NC(=O)[C@H](CCc1ccccc1)NC(=O)CN1CCOCC1)C(=O)N[C@@H](Cc1ccccc1)C(=O)N[C@@H](CC(C)C)C(=O)[C@@]1(C)CO1 [Carfilzomib] — higher, 77.7
- COC(=O)C1=C(C)NC(C)=C(C(=O)OC2CCCN(Cc3ccccc3)C2)C1c1cccc([N+](=O)[O-])c1.Cl (stereo not given) [Benidipine HCl] + CC(C)C[C@H](NC(=O)[C@H](CCc1ccccc1)NC(=O)CN1CCOCC1)C(=O)N[C@@H](Cc1ccccc1)C(=O)N[C@@H](CC(C)C)C(=O)[C@@]1(C)CO1 [Carfilzomib] — higher, 106
- CC(CCC(=O)O)C1CCC2C3CCC4CC(O)CCC4(C)C3CCC12C (stereo not given) [Lithocholic Acid] + CC(C)C[C@H](NC(=O)[C@H](CCc1ccccc1)NC(=O)CN1CCOCC1)C(=O)N[C@@H](Cc1ccccc1)C(=O)N[C@@H](CC(C)C)C(=O)[C@@]1(C)CO1 [Carfilzomib] — lower, 67.4
- CN(C)CCOc1ccc(C(=C(CCCl)c2ccccc2)c2ccccc2)cc1.O=C(O)CC(O)(CC(=O)O)C(=O)O [Toremifene Citrate] + CC(C)C[C@H](NC(=O)[C@H](CCc1ccccc1)NC(=O)CN1CCOCC1)C(=O)N[C@@H](Cc1ccccc1)C(=O)N[C@@H](CC(C)C)C(=O)[C@@]1(C)CO1 [Carfilzomib] — higher, 103
